# Results taken from PubChem BioAssay (EPA / NIEHS).
# Records with an inconclusive call do not appear. Calls of active or inactive are those of the source. The calls were made as follows: active = hit-call score of the fitted dose curve at least 0.9, where 1 is the maximum; inconclusive = response in the unintended direction; inactive = score below 0.9.
# Read-out: HMG-CoA synthase (HMGCS2), HMGCS2 (gene 3158)
# Experiment: CLD_HMGCS2_6hr: CellzDirect (CLD) Gene Expression Assay for HMG-CoA synthase (HMGCS2) at 6 hours (AID 2283682);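 also: actives raise HMGCS2 transcript above the 0.2% DMSO vehicle baseline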
# Description: CLD_6hr is a cell-based, multiplexed-readout assay that uses hepatocyte, a human liver primary cell, with measurements taken at 6 hours after chemical dosing in a 96-well plate.CLD_HMGCS2_6hr is one of 16 assay component(s) measured or calculated from the CLD_6hr assay. It is designed to make measurements of mRNA induction, a form of inducible reporter, as detected with chemiluminescence signals by Quantitative Nuclease Protection Assay (qNPA) technology.Data from the assay component CLD_HMGCS2_6hr was analyzed at the endpoint, CLD_HMGCS2_6hr, in the positive analysis fitting direction relative to DMSO as the negative control and baseline of activity. Using a type of inducible reporter, gain-of-signal activity can be used to understand changes in the reporter gene as they relate to the gene HMGCS2. Furthermore, this assay endpoint can be referred to as a primary readout. To generalize the intended target to other relatable targets, this assay endpoint is annotated to the lyase intended target family, where subfamily is HMG-CoA synthase.
# Human hepatocyte cultures were treated daily for two consecutive days with fresh dosing solutions containing appropriate concentrations of the 320 ToxCast chemicals (chemical identities were blinded to CellzDirect and other ToxCast collaborators), vehicle control (0.2% DMSO), and positive control inducers as summarized in Table 1. Due to the large number of treatment groups and chemicals examined, the ToxCast chemicals were divided into two groups (spanning two independent cultures of hepatocytes from separate donor preparations (Hu778: ToxCast plates 1 and 2; Hu776: ToxCast plates 3 and 4). Each preparation of human hepatocyte cultures was treated with respective vehicle control, medium only control, set of six positive controls/reference chemicals for the five hepatic receptor pathways, and a subset of eight of the ToxCast chemicals (indoxacarb, pyrithiobac-sodium, norflurazon, cyhalofop-butyl, methomyl, thiram, acetochlor, and propiconazole). These replicate data, coupled with internal replicates designed within the blinded ToxCast chemical library, provided additional data to evaluate interindividual differences between hepatocyte preparations and their potential impact on chemical profiles.Cell morphology and integrity were evaluated using phase-contrast microscopy as an indicator of hepatocyte cell health (Tyson & Green, 1987). Cultures for each treatment group (i.e., media, vehicle [0.2% DMSO], positive control inducers [multiple concentrations], and the ToxCast chemicals [multiple concentrations]) were observed and cell morphology was assessed relative to vehicle control cultures at each harvest time point (0, 6, 24, or 48 h). […] Images were evaluated at the conclusion of the study to assess changes in cell integrity and account for the effects of chemical exposure on uncharacteristic changes in concentration-dependent gene expression profiles. The results from these determinations of apparent cytotoxicity were annotated (yes/no) alongside the corresponding qNPA data for reference.At the conclusion of each treatment period, hepatocyte cultures (96-well) were washed with 1 volume of HBSS, lysed by addition of 25 ul ArrayPlate lysis buffer (HTG, Tucson, AZ), and 70 ul/well of Denaturation Oil, denatured by incubation at 95C for 10 min, and frozen at approximately -70C until analysis by nuclease protection assay (qNPA) (Roberts et al., 2007). For qNPA analysis, cell lysates were thawed at 50C for approximately 30 min, qNPA probes were added, and samples were incubated at 95C for 10 min to begin the detection process by denaturing the target RNA, dissociating the duplexes and secondary structure hybridization. At the conclusion of the hybridization period, S1 nuclease reagent was added to each sample to digest all nonprotected nucleotides at 50C for 60-90 min. […]
Structure (SMILES),outcome,AC50
O=C(O)C1(C(=O)Nc2ccc(Cl)cc2Cl)CC1,inactive,
CCN(CC)C(=O)c1cccc(C)c1,inactive,
CC(C)(c1ccc(O)cc1)c1ccc(O)cc1,inactive,
S=C([S-])NCCNC(=S)[S-].[Mn+2],inactive,
CCOC(=O)COc1cc(-n2ncc(C(F)(F)F)c(C)c2=O)c(F)cc1Cl,inactive,
COC(=O)c1ccccc1C(=O)O,inactive,
CC1(C)C(C=C(Cl)Cl)C1C(=O)OCc1cccc(Oc2ccccc2)c1 (stereo not given),inactive,
CCCOC(=O)c1ccc(C(=O)OCCC)nc1,inactive,
CCCCC(CC)COC(=O)c1ccccc1C(=O)O (stereo not given),inactive,
CC(C)(C)[C@@H](O)[C@@H](Cc1ccc(Cl)cc1)n1cncn1,,1.9 µM (active)
CCOC(=O)C(C)Oc1ccc(Oc2nc3ccc(Cl)cc3o2)cc1 (stereo not given),inactive,
c1ccc(Nc2ccccc2)cc1,inactive,
Oc1ccc(C(c2ccc(O)cc2)C(Cl)(Cl)Cl)cc1,inactive,
CCC(C)OC(=O)N1CCCCC1CCO (stereo not given),inactive,
N#CSCSc1nc2ccccc2s1,,7.13 µM (active)
CCC(O)=C1C(=O)CC(C(=O)O)CC1=O (stereo not given),inactive,
CSC(=O)c1cccc2nnsc12,inactive,
COc1c(Cl)ccc(Cl)c1C(=O)O,inactive,
COC(=O)c1ccc(I)cc1S(=O)(=O)NC(=O)Nc1nc(C)nc(OC)n1,inactive,
CCCCOC(=O)[C@@H](C)Oc1ccc(Oc2ccc(C(F)(F)F)cn2)cc1,inactive,
COC(=O)c1c(Cl)nn(C)c1S(=O)(=O)NC(=O)Nc1nc(OC)cc(OC)n1,inactive,
CCCCOC(=O)C(C)Oc1ccc(Oc2ccc(C(F)(F)F)cn2)cc1 (stereo not given),inactive,
CN(C)C(=O)Nc1ccc(Cl)c(Cl)c1,inactive,
C#CCOC(=O)[C@@H](C)Oc1ccc(Oc2ncc(Cl)cc2F)cc1,inactive,
C=CCOC(Cn1ccnc1)c1ccc(Cl)cc1Cl (stereo not given),inactive,
